Assay [1] deals with T1, Mitogen-activated protein kinase 12 (Homo sapiens) (UniProt P53778).
T1 sequence (whole entry): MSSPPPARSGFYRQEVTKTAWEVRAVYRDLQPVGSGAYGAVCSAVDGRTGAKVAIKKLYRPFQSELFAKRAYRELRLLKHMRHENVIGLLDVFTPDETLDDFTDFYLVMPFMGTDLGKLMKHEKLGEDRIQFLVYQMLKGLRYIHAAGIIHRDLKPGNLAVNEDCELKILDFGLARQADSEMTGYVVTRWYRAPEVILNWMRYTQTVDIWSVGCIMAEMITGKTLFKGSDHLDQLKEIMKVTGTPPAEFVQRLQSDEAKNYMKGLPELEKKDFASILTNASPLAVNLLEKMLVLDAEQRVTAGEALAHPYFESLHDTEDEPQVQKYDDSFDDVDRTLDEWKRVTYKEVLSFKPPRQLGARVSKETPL
Conditions: at 1 µM.

Assay [2] addresses SRSF protein kinase 1 (Homo sapiens) (UniProt Q96SB4). Conditions: at 0.1 µM.
For assay [3] the target is unchanged. Conditions: at 1 µM.
Assay [4] addresses Phosphatidylinositol 4,5-bisphosphate 3-kinase catalytic subunit alpha isoform (Homo sapiens) (UniProt P42336). Conditions: at 0.1 µM.
For assay [5] the target is unchanged. Conditions: at 1 µM.
For assay [6], the target named is T2, Phosphatidylinositol 4,5-bisphosphate 3-kinase catalytic subunit delta isoform (Homo sapiens) (UniProt O00329).
T2 sequence (whole entry): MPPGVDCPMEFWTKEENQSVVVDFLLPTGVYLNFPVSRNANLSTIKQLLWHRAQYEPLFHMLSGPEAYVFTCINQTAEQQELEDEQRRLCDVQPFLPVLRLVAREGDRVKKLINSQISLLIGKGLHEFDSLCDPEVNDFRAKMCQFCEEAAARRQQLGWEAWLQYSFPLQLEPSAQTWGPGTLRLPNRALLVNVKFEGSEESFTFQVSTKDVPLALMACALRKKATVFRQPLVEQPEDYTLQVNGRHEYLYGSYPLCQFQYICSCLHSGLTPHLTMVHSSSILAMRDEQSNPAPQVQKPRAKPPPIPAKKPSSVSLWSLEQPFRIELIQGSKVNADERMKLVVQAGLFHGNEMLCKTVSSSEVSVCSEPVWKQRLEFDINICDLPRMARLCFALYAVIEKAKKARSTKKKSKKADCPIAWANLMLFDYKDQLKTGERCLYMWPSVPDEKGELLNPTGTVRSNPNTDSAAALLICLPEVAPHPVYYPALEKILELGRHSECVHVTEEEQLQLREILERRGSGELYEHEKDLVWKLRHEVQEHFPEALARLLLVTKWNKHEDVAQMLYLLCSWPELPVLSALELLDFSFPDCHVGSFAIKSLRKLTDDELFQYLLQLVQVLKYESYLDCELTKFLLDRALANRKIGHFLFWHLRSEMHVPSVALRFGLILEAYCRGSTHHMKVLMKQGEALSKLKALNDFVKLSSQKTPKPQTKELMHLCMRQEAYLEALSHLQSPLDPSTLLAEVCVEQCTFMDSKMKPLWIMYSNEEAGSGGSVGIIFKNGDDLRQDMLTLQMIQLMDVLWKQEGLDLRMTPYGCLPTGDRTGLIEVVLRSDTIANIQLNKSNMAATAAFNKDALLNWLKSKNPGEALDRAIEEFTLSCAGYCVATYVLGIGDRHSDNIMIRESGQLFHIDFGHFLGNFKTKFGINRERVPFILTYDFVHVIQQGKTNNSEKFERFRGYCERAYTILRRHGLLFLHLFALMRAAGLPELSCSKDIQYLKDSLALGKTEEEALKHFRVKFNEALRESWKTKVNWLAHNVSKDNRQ
Conditions: at 0.1 µM.

The target in assay [7] is T2, Phosphatidylinositol 4,5-bisphosphate 3-kinase catalytic subunit delta isoform (Homo sapiens). Conditions: at 1 µM.
For assay [8], the target named is Phosphatidylinositol 4-kinase beta (Homo sapiens) (UniProt Q9UBF8). Conditions: at 0.1 µM.
Assay [9] shares this target. Conditions: at 1 µM.
For assay [10], the target named is Sphingosine kinase 1 (Homo sapiens) (UniProt Q9NYA1). Conditions: at 0.1 µM.
The target is the same in assay [11]. Conditions: at 1 µM.
For assay [12], the target named is T3, Sphingosine kinase 2 (Homo sapiens) (UniProt Q9NRA0).
T3 sequence (whole entry): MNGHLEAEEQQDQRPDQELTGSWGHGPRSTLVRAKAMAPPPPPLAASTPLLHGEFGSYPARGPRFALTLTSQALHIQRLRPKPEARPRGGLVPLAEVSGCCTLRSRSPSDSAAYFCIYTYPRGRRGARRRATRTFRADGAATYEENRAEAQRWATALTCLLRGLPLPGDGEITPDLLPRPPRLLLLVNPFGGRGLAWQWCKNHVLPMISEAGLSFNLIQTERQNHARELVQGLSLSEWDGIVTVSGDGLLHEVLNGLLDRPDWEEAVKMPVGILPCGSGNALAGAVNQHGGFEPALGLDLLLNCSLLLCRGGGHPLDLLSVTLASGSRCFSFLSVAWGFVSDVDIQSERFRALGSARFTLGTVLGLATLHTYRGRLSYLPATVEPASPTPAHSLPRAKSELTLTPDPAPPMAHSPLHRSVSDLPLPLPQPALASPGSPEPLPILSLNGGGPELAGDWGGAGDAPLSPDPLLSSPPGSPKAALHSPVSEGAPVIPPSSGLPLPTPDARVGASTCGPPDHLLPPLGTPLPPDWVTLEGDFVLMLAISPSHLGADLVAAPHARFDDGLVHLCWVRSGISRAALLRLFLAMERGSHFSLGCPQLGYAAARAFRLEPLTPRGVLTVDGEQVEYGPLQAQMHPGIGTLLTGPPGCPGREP
Conditions: at 0.1 µM.

In assay [13] the target is T3, Sphingosine kinase 2 (Homo sapiens). Conditions: at 1 µM.
Assay [14] concerns the target Casein kinase II subunit alpha (Homo sapiens) (UniProt P68400). Conditions: at 0.1 µM.
Assay [15] shares this target. Conditions: at 1 µM.
Assay [16] concerns the target T4, Inhibitor of nuclear factor kappa-B kinase subunit alpha (Homo sapiens) (UniProt O15111).
T4 sequence (whole entry): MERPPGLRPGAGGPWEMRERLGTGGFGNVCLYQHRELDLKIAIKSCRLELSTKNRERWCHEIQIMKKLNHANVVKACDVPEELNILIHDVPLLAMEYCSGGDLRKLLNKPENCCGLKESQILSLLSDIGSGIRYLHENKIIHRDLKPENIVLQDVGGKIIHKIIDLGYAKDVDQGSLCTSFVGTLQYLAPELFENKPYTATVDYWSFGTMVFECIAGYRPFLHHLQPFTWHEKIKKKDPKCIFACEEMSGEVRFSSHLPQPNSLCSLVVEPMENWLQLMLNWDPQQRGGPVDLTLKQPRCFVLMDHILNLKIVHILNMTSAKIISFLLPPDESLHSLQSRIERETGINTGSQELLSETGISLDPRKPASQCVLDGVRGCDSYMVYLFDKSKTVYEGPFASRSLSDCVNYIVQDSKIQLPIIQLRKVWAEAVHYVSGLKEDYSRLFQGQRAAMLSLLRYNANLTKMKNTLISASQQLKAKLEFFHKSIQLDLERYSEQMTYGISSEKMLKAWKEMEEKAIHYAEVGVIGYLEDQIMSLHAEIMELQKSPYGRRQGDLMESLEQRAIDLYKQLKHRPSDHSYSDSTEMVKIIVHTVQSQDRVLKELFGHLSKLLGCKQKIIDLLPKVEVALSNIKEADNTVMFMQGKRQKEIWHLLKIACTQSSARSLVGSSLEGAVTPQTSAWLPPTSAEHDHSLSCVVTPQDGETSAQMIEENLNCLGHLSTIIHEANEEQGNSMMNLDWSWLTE
Conditions: at 0.1 µM.

Assay [17] concerns the target T4, Inhibitor of nuclear factor kappa-B kinase subunit alpha (Homo sapiens). Conditions: at 1 µM.
Assay [18] has as its target T5, Inhibitor of nuclear factor kappa-B kinase subunit beta (Homo sapiens) (UniProt O14920).
T5 sequence (whole entry): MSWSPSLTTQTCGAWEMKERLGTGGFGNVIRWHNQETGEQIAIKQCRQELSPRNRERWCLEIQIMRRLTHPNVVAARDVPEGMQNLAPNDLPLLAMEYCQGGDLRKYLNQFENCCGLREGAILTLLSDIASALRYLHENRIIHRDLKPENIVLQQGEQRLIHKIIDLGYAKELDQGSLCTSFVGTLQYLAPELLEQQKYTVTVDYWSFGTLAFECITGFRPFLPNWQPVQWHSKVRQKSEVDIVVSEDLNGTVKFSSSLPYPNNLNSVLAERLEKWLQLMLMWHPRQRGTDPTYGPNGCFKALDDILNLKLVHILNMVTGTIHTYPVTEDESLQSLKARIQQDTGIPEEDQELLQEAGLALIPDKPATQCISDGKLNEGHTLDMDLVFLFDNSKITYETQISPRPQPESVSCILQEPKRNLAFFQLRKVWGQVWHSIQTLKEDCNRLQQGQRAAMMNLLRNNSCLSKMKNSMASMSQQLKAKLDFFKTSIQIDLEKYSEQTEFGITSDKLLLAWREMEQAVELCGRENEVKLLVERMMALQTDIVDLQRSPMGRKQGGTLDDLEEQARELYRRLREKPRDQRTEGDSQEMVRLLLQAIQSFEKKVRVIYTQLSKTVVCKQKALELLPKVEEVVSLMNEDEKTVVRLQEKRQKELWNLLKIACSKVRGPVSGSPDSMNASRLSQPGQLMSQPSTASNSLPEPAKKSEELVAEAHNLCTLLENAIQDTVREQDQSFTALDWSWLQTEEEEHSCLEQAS
Conditions: at 0.1 µM.

For assay [19], the target named is T5, Inhibitor of nuclear factor kappa-B kinase subunit beta (Homo sapiens). Conditions: at 1 µM.
For assay [20], the target named is T6, Inhibitor of nuclear factor kappa-B kinase subunit epsilon (Homo sapiens) (UniProt Q14164).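 Further: mean inhibition of IKKε reported, from the GSK PKIS dataset.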
T6 sequence (whole entry): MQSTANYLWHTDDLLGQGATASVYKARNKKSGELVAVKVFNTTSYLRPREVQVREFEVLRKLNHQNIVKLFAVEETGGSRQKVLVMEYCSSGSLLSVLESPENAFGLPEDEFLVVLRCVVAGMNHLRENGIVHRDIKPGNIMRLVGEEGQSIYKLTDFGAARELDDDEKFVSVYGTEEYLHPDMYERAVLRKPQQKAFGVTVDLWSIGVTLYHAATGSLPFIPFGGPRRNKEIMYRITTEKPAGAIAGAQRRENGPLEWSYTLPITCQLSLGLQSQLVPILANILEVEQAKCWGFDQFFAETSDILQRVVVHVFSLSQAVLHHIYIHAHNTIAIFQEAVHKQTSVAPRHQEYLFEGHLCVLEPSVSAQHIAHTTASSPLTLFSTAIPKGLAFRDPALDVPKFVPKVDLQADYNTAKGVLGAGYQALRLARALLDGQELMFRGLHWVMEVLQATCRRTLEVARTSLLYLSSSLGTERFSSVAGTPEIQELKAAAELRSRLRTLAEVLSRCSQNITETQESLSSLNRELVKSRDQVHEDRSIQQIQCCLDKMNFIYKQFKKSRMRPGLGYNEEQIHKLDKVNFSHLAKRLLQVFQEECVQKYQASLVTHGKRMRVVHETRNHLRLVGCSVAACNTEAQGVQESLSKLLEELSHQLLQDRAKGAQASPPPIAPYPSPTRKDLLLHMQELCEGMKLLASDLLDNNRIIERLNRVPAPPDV
Conditions: at 0.1 µM.

Molecules are shown by their SMILES.

Broadly, the inhibition is the change of the read-out against control, counted positive when it falls.

Sphingosine kinase 1 (Homo sapiens), sequence (Q9NYA1 whole entry): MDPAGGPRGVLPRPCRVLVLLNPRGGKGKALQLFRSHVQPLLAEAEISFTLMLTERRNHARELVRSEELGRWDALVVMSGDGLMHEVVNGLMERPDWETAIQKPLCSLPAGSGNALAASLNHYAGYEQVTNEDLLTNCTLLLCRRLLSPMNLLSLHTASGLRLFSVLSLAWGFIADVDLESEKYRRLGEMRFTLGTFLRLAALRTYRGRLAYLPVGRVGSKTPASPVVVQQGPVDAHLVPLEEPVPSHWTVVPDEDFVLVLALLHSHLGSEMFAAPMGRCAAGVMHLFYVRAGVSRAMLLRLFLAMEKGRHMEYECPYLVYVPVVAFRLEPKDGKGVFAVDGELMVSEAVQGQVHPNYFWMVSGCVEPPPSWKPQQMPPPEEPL
SRSF protein kinase 1 (Homo sapiens), sequence (Q96SB4 whole entry): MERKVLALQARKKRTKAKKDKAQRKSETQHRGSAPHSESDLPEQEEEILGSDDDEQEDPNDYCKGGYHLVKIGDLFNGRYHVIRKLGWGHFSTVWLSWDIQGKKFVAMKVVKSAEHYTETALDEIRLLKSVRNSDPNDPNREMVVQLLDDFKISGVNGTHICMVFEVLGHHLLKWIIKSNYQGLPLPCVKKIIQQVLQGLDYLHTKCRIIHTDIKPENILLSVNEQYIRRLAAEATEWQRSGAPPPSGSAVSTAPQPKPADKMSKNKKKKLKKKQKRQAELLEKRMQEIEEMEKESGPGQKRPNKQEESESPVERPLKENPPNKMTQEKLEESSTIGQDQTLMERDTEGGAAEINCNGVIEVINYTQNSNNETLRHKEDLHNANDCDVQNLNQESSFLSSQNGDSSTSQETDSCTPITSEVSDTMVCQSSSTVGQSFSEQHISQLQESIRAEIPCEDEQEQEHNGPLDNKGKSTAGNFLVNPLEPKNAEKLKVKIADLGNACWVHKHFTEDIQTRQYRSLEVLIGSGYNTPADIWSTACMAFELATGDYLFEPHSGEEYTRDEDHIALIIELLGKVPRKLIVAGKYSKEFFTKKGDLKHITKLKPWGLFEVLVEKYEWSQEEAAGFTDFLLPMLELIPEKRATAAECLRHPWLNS
Phosphatidylinositol 4-kinase beta (Homo sapiens), sequence (Q9UBF8 2-816 limits assumed): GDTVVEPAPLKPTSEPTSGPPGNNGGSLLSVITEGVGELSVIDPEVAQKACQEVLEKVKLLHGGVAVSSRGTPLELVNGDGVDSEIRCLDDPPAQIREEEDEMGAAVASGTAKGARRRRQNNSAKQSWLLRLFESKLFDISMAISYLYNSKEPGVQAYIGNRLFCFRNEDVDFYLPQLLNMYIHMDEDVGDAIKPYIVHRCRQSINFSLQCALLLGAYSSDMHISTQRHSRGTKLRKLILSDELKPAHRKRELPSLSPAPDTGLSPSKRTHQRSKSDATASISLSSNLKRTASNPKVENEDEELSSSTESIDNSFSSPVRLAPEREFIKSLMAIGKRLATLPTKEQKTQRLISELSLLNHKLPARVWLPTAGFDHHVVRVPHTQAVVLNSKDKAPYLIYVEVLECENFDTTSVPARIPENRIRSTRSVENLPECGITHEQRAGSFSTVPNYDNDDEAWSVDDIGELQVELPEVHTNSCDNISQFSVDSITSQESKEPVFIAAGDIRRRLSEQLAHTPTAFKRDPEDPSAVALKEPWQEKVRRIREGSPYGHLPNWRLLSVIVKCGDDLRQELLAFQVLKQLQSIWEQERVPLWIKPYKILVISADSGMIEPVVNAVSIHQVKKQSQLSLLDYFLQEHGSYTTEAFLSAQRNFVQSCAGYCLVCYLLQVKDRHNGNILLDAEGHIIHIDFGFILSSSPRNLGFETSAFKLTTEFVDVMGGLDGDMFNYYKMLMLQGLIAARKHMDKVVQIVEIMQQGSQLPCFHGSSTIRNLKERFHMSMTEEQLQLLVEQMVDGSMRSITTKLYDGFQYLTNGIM
Phosphatidylinositol 4,5-bisphosphate 3-kinase catalytic subunit alpha isoform (Homo sapiens), sequence (P42336 whole entry, canonical isoform): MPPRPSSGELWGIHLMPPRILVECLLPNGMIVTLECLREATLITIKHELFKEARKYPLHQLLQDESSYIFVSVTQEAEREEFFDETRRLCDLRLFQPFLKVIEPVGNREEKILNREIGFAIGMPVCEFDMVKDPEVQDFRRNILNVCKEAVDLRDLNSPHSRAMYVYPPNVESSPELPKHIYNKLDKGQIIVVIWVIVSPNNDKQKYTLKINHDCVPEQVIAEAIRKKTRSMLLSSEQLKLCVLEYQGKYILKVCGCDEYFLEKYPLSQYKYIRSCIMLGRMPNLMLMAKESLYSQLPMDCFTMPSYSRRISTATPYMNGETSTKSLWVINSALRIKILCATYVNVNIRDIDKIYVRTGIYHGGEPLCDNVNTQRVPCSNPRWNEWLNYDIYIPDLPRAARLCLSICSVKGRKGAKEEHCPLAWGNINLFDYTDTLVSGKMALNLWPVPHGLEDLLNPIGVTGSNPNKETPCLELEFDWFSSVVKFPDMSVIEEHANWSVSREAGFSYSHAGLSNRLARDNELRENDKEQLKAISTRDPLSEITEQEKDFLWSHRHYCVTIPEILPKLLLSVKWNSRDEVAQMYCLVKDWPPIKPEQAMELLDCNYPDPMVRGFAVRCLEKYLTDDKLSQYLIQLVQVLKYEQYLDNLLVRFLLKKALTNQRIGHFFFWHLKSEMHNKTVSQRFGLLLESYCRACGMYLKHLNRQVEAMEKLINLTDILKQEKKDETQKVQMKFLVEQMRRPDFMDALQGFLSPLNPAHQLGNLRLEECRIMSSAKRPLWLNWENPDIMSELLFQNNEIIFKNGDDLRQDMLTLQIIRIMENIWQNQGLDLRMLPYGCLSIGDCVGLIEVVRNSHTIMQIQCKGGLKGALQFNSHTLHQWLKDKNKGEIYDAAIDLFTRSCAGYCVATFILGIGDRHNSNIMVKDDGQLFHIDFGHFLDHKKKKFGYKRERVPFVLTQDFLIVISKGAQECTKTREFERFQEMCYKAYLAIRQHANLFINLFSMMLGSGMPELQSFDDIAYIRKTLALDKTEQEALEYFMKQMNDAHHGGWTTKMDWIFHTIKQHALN
Casein kinase II subunit alpha (Homo sapiens), sequence (P68400 whole entry, looked up): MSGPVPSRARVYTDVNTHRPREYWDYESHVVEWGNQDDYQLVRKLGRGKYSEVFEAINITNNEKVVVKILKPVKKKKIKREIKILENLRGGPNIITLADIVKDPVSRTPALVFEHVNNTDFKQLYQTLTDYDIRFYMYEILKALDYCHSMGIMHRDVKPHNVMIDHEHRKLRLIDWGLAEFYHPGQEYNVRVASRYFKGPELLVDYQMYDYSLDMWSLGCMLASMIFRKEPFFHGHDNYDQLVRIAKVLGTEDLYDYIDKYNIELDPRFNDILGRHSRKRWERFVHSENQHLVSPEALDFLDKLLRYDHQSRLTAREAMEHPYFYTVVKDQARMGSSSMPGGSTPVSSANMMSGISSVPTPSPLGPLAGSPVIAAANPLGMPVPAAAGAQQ

In the case of `Nc1nc(-c2ccccn2)c(-c2ccc3ncccc3n2)s1`, the inhibition is 1.76% in [1]; -1.15% in assay [2]; -0.55% in assay [3]; 4.05% in assay [4]; 5.74% in assay [5]; 2.87% in [6]. Besides, the inhibition in [7] is 3.05%; in assay [8], 4.8%; in [9] it was 0.96%; in [10] it was -1.16%; in assay [11], -3.49%; in assay [12], -0.63%. Further, the inhibition in assay [13] is -3.19%; in [14], 2.62%; in assay [15], 10.1%; in assay [16] it was 4.74%; in [17], 9.42%; in assay [18], 4.18%. The inhibition was found to be 4.54% in assay [19] and 3.83% in assay [20].
As to `CS(=O)(=O)CCN(CC#N)Cc1ccc(-c2ccc3ncnc(Nc4ccc(OCc5cccc(F)c5)c(Cl)c4)c3c2)o1`, the inhibition in assay [1] is 2.68%; in assay [2], -2.4%; in assay [3], -1.01%; in assay [4] it was 2.09%; in [5] it was 4.03%; in assay [6], 1.1%. For the same compound, the inhibition was 4.27% in assay [7]; 2.65% in assay [8]; 3.34% in assay [9]; 1.82% in assay [10]; -0.02% in [11]; -0.3% in [12]. The inhibition in [13] is -0.75%; in [14] it was 5.37%; in [15], 1.72%; in [16], 4.16%; in [17] it was 2.09%; in [18], 3.6%. In addition, the figures for the inhibition in assay [19] and in assay [20] were 3.73% and 1.37%, respectively.
Consider `Nc1ncnc2occ(-c3ccc(NC(=O)Nc4cc(C(F)(F)F)cc(C(F)(F)F)c4)cc3)c12`, for which the inhibition is 10.2% in assay [1]; -0.82% in assay [2]; 0.68% in assay [3]; 0.61% in assay [4]; 2.7% in assay [5]; 2.62% in [6]. The inhibition in assay [7] was 3.45%; in [8], 1.16%; in assay [9], 2.78%; in assay [10], 0.12%; in assay [11], -0.76%; in [12], 1.12%. Besides, the inhibition is -0.25% in assay [13]; 0.36% in assay [14]; -5.3% in assay [15]; -5.23% in assay [16]; -3.15% in assay [17]; -0.04% in assay [18]. Besides, the inhibition in assay [19] is 1.07%; in [20], -2.4%.

The values above are taken from ChEMBL document CHEMBL1961873, “Compounds: GSK PKIS; Assays: Nanosyn kinase panel” (2012).
